CYP2C9 inh – blockers of cytochrome P450 2C9 activity – biochemical, luminescence, ADME assay, primary screen. P11712. CYP2C9 Supersomes, luciferin-H conversion. inhibition, % at 5 µM. 96,000 tested, 20% active. AID 777, 2007;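 active = blocking of liver enzyme CYP2C9 beyond about 50% at 5 µM, limit read from the data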
Target sequence (P11712 whole entry, looked up): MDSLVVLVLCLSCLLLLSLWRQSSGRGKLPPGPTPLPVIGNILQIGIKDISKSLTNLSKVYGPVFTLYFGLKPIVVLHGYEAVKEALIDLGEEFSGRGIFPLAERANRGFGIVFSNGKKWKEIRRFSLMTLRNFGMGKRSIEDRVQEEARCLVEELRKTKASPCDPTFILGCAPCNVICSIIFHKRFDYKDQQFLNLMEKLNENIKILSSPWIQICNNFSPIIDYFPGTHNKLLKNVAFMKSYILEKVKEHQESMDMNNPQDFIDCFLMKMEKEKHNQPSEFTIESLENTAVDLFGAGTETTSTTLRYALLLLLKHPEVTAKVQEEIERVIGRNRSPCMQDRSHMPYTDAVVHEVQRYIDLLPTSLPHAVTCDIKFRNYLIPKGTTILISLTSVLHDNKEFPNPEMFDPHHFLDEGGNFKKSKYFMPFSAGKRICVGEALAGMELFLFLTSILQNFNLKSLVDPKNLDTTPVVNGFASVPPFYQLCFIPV
CYP2C19 inhib – blockers of cytochrome P450 2C19 activity – biochemical, luminescence, ADME assay, primary screen; P33261; AID 778, 2007; inhibition, % at 5 µM; CYP2C19 Supersomes, luciferin-H EGE luminescence, 30 min; 96,000 tested, 21% active;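 active = CYP2C19 inhibition above a set limit at 5 µM in the primary screen, cut at about 50% in these data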
MRP resist rev – reversal of MRP1-mediated doxorubicin resistance, primary screen, H69AR cells, doxorubicin co-treatment | H69AR cells + 2 uM doxorubicin, CellTiter-Glo, 72 h | 85,000 tested, 0.04% active | differential viability (reversal), % at 10 µM | AID 602, 2007;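 active = viability drop by adding the cancer drug above about 55%, with treated viability meeting a 40% cutoff, limit read from the data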;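 also: larger differential means the compound sensitizes cells more to doxorubicin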
CYP2C9 activ – human CYP2C9 activators, primary screen, biochemical, luminescence. AID 1024, 2008. Cytochrome P450 2C9 (Homo sapiens), P11712. activation factor at 5 µM. 96,000 tested, 1.4% active. recombinant CYP2C9, luciferin-H conversion; hits give high values; factor 1 = untreated enzyme, 0 = blocked;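 active = activation factor of 2 or more for CYP2C9 at a 5 µM dose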
CYP2C19 act – human CYP2C19 activators, primary screen, biochemical, luminescence. Cytochrome P450 2C19 (Homo sapiens), P33261. recombinant CYP2C19, luciferin-H EGE luminescence; hits give high values; 0 = fully inhibited enzyme, 1 = untreated enzyme. activation factor at 5 µM. 96,000 tested, under 10 active. AID 1025, 2008;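 active = activation factor of at least 2 at 5 µM in the primary screen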
MRP-1 activ – H69AR viability gain despite doxorubicin, primary screen, MRP-1 activator project, H69AR cells, CellTiter-Glo. viability rescue. viability increase, % at 10 µM. 140,000 tested, 0.61% active;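 active = viability gain under doxorubicin at or above a set limit, the compound median plus 3 SD, cut at about 4.7% in these data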;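 also: MRP-1 overexpressing cells given doxorubicin 25 µM after compound pretreatment; 18-22 h compound pretreatment then 72 h with doxorubicin before readout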
A number is an active result; – = inactive; · = not tested or not shown. Most compounds without a hit are left out; they make up all but 21% or so of the library.

SMILES | CYP2C9 inh | CYP2C19 inhib | MRP resist rev | CYP2C9 activ | CYP2C19 act | MRP-1 activ
Cc1cc2n(n1)C(c1ccco1)Nc1ccccc1-2 (stereo unspecified) | – | – | – | – | – | –
COc1cc(OC)cc(-c2nnc(SCC(=O)NCc3cccs3)o2)c1 | – | 89 | · | – | – | –
CCSc1nc(-c2ccc(OC)cc2)cc(-c2ccccc2)c1C#N | 66 | – | – | – | – | –
O=C(CN1CCN(c2ncccn2)CC1)NCc1ccccc1 | 91.6 | 60.6 | – | – | – | –
O=C(NCc1csc(-c2ccccc2)n1)c1ccco1 | – | 84 | – | – | – | –
N#Cc1c(-c2ccccc2)c(-c2ccccc2)nn(CC(=O)NNC(=O)Nc2ccc(Cl)c(Cl)c2)c1=O | 61.6 | – | · | – | – | –
O=C1c2ccccc2C(=O)C12Cc1ccccc1N1CCN(c3ccccc3)CC12 (stereo unspecified) | 76 | 56 | – | – | – | –
O=C(NC(=S)NC(=O)c1ccccc1F)c1ccccc1F | · | · | · | · | · | 7.1
CCn1c(SCC(=O)Nc2nc(-c3ccccc3)cs2)nnc1-c1ccccc1 | 96 | 94 | – | – | – | –
COc1ccc(OC)c(NC(=O)CSc2nnc(Cc3cccn3C)n2-c2ccc(F)cc2)c1 | 54 | 73 | – | – | – | –
O=C(Nc1ccc2c(c1)OCO2)C(c1ccccc1)N1CCC2(CC1)OCCO2 (stereo unspecified) | 79 | 90 | – | – | – | –
CCOc1cccc(CNc2ccc(O)cc2)c1OCc1ccccc1Cl | · | · | · | · | · | –
Cn1c(=O)oc2cc(S(=O)(=O)N3CCC4(CC3)OCCO4)ccc21 | – | 75 | – | – | – | –
Cc1ccc(Cn2cnc3ccccc32)cc1C | · | · | · | · | · | –
CCc1ccc(-c2cc(C(=O)Nc3c(C)n(C)n(-c4ccccc4)c3=O)c3ccccc3n2)s1 | – | 51 | · | – | – | –
Cc1ccc(-n2nnnc2Sc2nc([N+](=O)[O-])nn2C)cc1C | · | · | · | · | · | –
C=CCNC(=O)c1onc(CSc2ccccc2F)c1C(=O)O | – | – | · | – | – | –
CCNc1c(N)c(=O)oc2ccccc12 | – | – | – | – | – | –
O=C(NCc1ccc2c(c1)OCO2)C1CCN(c2ccc(S(=O)(=O)N3CCCC3)cc2)CC1 | 63 | – | · | – | – | –
Cc1cc(C)nc(-n2nc(C)cc2NC(=O)CNCc2ccccc2)n1 | 60.8 | – | – | – | – | –
Cn1c(=O)c2c(nc(N/N=C3\CCCc4ccccc43)n2Cc2ccc(F)cc2)n(C)c1=O | · | · | · | · | · | –
Cc1cccc(C)c1NC(=S)NNc1ncc(C(F)(F)F)cc1Cl | – | 75 | · | – | – | –
O=C(CN1CCN(c2ccccn2)CC1)Nc1ccccc1 | – | 56.0 | – | – | – | –
COc1ccc([C@@H]2[C@H]3C(=O)N(c4cccc(C(F)(F)F)c4)C(=O)[C@H]3ON2C)cc1 | – | 55 | · | – | – | –
CCCCCCOC(=O)C(C#N)c1nc2ccccc2nc1N1CCOCC1 (stereo unspecified) | – | – | – | – | – | –
SMILES | CYP2C9 inh | CYP2C19 inhib | MRP resist rev | CYP2C9 activ | CYP2C19 act | MRP-1 activ
O=C(CCn1cccc1)NCc1ccc(Cl)cc1 | – | 64 | – | – | – | –
Cc1ccn2c(c1)nc(=S)n2C(=O)c1ccco1 | · | · | · | · | · | –
O=C(O)c1ccc2c(c1)N(Cc1ccccc1F)C(=O)c1ccccc1S2=O (stereo unspecified) | – | – | – | – | – | –
COc1ccc(NC(=S)N(Cc2ccc(N(C)C)cc2)Cc2ccco2)cc1 | · | · | · | · | · | –
CN(C)C(=O)C(=O)c1cccn1-c1ccccc1C#N | – | – | – | – | – | –
CCCC(C)C(=O)Nc1nc(C)c(-c2csc(Nc3ccc(Cl)cc3)n2)s1 (stereo unspecified) | 55 | – | · | – | – | –
CCOC(=O)c1c(NC(C)=O)no[n+]1[O-] | · | · | – | · | · | –
COC(=O)c1ccccc1Sc1c(/C=N/OC(=O)c2ccccc2)c(C(F)(F)F)nn1C | 91 | – | – | – | – | –
CCOC(=O)C1CCN(C(=O)/C=C/c2ccc(OC)cc2)CC1 | – | 86.7 | – | – | – | –
CCN(CC)C(=O)C(=O)c1cccn1-c1cccc(Cl)c1C#N | – | 81 | – | – | – | –
CN(C)S(=O)(=O)c1cccc(C(=O)NCc2cccs2)c1 | 59.5 | 51.0 | – | – | – | –
CCC1(C(=O)c2ccc(Cl)cc2)C2c3ccccc3OC(=O)C21C(=O)Nc1ccccc1 (stereo unspecified) | · | · | · | · | · | –
O=C(COc1ccc2ccccc2c1)Nc1ccc(Cc2ccncc2)cc1 | 95 | 90 | · | – | – | –
COC(=O)C1C(=O)OC(C)(C)C1C(C)C(=O)c1ccccc1 (stereo unspecified) | – | 79.1 | – | – | – | –
Cc1ccc(S(=O)(=O)NC(C(=O)Oc2ccc3c(C(F)(F)F)cc(=O)oc3c2)c2ccccc2)cc1 (stereo unspecified) | · | · | · | · | · | –
Cc1ccccc1NC(=O)C(C)c1cccc(C(=O)c2ccccc2)c1 (stereo unspecified) | 77.7 | 90.9 | · | – | – | –
Cc1nc2sc(C(c3ccccc3)N3CCN(c4ccccc4F)CC3)c(O)n2n1 (stereo unspecified) | – | 66 | – | – | – | –
CCN1C(=O)N(C)C(N(O)C(=O)NC)C1(C)C (stereo unspecified) | – | – | – | – | – | –
Cc1ccc(NC(=O)CSc2nnc(C(F)(F)F)n2C)cc1[N+](=O)[O-] | · | · | · | · | · | –
Cc1cc(C)c(C#N)c(SCC(=O)Nc2ccccc2C(N)=O)n1 | – | – | – | – | – | –
O=C(CSc1nnc(-c2ccc(O)cc2)n1Cc1ccco1)c1ccccc1 | 50 | – | – | – | – | –
NC(=O)CSc1nc2ccccc2c(=O)n1Cc1ccco1 | · | · | – | · | · | –
COC(=O)c1c(-c2cccc(OC)c2)csc1N | – | – | – | – | – | –
COc1ccc(C)cc1NC(=O)CSc1nnc(-c2ccco2)n1Cc1ccco1 | – | – | – | – | – | –
Cc1ccc(C(=O)Nc2ccon2)cc1S(=O)(=O)N1CCOCC1 | – | – | – | – | – | –
SMILES | CYP2C9 inh | CYP2C19 inhib | MRP resist rev | CYP2C9 activ | CYP2C19 act | MRP-1 activ
O=C(CSc1nnc(-c2ccccn2)n1Cc1ccco1)c1ccc(-c2ccccc2)cc1 | – | – | – | – | – | –
C=CCNC(=O)c1ccc(Sc2ccccc2)c([N+](=O)[O-])c1 | 70 | 76 | · | – | – | –
CC1CC(C)CN(S(=O)(=O)c2ccc(NC(=S)NC(=O)c3ccccc3)cc2)C1 (stereo unspecified) | · | · | · | · | · | –
COc1ccccc1N1CCN(C(=O)CSc2nc3ccccc3[nH]2)CC1 | – | – | – | – | – | –
O=C(CSc1nnnn1-c1ccccc1)Nc1ccc(N2CCOCC2)c(Cl)c1 | – | – | – | – | – | –
COc1ccc(C(=O)Oc2ccc3c(c2)OCO3)cc1OC | – | – | – | – | – | –
